Legend:
Assay in all cases: log2 ratio of Biotin-Ahx-Ub-VS probe labelling (fragment/DMSO); higher = less target engagement (more negative = stronger competition), active = hit call of the paper (q ≤ 0.05, log2 ratio ≤ -1)
Details in all cases: compound concentration: 200 uM; treatment time: 3 h
USP34 = USP34 (UniProt Q70CQ2)
Outline: (§1)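 HEK293T lysate, 495 µg per sample in Tris/CHAPS/IGEPAL buffer with protease inhibitors, was treated in triplicate with fragment at 200 µM or vehicle for 3 h and then with Biotin-Ahx-Ub-VS at 0.5 µM final for 1 h. Labelled DUBs were NeutrAvidin-enriched, digested with LysC and trypsin, and run by diaPASEF LC-MS/MS. Spectronaut label-free quantities were global-median-normalised, and values are average log2 fragment/vehicle ratios by unpaired t-test on proteins with ≥2 unique peptides.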

USP36 = molecular target: T1, USP36 (UniProt Q9P275)
T1 sequence (whole entry): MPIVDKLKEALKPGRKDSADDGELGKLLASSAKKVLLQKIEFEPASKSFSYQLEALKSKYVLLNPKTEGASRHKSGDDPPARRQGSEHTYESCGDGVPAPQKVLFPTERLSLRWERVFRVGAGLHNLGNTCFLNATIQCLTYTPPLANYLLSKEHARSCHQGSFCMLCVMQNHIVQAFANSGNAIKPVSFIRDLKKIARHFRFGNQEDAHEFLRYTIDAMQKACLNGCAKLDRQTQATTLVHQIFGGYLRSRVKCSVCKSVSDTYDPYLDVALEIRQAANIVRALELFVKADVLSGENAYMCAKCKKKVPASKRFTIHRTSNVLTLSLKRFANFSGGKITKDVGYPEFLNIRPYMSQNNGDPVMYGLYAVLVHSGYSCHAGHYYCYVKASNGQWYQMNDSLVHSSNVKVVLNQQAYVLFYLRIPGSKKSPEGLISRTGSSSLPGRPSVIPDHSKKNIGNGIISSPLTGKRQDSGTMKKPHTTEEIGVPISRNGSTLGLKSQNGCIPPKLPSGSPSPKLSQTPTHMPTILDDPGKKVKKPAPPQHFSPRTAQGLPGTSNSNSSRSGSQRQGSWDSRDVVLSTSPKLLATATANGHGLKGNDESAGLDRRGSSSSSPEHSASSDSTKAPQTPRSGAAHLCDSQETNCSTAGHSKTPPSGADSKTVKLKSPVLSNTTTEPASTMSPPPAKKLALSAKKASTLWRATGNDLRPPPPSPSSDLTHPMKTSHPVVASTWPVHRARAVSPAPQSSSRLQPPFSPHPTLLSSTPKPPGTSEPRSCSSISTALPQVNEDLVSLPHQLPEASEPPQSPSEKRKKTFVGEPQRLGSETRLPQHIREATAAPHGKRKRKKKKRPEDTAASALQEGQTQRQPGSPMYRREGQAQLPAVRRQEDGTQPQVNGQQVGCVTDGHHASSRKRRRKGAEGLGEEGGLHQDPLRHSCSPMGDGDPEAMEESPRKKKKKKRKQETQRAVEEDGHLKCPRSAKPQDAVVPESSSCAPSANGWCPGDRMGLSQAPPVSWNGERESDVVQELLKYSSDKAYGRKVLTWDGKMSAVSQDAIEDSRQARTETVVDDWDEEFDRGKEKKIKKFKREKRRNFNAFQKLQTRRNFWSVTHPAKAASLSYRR
Outline: as §1

USP38 = molecular target: T2, USP38 (UniProt Q8NB14)
T2 sequence (whole entry): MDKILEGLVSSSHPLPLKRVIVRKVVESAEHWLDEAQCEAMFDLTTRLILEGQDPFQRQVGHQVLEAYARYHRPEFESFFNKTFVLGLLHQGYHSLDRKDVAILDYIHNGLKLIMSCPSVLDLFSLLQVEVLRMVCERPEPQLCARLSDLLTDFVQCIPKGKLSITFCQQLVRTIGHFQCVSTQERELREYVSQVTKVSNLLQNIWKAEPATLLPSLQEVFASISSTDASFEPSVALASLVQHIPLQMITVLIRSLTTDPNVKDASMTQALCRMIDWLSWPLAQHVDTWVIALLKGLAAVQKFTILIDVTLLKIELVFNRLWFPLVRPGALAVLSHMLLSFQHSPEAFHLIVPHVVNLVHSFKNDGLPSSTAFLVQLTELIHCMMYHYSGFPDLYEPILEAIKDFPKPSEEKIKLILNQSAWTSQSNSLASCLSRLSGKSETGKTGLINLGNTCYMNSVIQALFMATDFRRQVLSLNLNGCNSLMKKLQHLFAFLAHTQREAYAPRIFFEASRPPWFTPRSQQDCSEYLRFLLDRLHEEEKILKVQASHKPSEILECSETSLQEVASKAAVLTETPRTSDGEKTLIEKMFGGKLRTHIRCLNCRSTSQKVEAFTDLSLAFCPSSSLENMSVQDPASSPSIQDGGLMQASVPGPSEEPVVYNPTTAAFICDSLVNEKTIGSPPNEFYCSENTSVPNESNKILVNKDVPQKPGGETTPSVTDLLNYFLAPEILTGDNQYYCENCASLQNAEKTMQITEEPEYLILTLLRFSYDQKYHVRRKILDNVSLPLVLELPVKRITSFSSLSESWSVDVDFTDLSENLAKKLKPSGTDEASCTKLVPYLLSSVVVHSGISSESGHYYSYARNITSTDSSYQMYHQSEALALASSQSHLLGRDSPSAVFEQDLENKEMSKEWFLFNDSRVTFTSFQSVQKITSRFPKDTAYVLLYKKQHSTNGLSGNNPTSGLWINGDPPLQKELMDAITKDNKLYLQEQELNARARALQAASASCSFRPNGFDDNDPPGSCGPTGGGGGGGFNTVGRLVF
Outline: as §1

USP39 = molecular target: T3, USP39 (UniProt Q53GS9)
T3 sequence (whole entry): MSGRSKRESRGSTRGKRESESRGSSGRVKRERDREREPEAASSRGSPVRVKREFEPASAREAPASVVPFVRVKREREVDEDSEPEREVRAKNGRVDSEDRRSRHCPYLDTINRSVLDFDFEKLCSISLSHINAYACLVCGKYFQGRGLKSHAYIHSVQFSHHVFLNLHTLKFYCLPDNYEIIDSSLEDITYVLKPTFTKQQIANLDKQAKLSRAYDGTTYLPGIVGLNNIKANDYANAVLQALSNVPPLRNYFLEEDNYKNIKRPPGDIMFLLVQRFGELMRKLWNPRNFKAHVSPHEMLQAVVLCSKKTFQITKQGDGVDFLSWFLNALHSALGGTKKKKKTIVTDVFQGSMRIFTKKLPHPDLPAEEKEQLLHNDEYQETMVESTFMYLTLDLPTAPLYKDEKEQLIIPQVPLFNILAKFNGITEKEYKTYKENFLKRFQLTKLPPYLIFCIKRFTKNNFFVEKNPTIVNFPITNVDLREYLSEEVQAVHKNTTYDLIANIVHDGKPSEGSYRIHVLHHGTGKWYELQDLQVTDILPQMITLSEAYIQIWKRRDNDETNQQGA
Outline: as §1

USP4 = molecular target: T4, USP4 (UniProt Q13107)
T4 sequence (whole entry): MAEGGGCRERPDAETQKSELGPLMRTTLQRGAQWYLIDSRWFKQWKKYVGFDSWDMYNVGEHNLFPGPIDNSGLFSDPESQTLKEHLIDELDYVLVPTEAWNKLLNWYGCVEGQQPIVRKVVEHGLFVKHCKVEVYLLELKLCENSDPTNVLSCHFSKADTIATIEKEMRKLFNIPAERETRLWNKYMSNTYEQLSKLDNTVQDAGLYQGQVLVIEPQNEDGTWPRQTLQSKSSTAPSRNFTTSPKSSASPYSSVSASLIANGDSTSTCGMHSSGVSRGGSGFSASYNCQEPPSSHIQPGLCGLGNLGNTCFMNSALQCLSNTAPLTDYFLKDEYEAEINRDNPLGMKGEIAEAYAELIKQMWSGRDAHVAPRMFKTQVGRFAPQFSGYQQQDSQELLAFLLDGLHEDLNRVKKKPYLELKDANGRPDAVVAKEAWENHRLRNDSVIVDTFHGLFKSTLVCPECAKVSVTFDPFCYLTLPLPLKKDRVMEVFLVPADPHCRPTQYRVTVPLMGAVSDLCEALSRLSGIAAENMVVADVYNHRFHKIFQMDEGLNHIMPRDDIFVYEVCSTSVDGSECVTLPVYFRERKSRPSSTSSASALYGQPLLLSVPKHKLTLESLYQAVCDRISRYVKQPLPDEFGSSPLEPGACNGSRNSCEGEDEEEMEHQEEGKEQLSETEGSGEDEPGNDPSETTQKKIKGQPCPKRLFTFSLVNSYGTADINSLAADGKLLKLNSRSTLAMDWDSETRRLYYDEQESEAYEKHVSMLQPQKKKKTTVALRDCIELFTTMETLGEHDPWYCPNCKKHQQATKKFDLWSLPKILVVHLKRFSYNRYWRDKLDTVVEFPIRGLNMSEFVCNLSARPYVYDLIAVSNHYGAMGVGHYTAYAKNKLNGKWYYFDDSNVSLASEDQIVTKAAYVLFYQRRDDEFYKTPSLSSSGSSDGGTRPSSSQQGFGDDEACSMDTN
Outline: as §1

Measured: log2 ratio of Biotin-Ahx-Ub-VS probe labelling

Chain of USP34 (Q70CQ2 whole entry, the tested form may be a part): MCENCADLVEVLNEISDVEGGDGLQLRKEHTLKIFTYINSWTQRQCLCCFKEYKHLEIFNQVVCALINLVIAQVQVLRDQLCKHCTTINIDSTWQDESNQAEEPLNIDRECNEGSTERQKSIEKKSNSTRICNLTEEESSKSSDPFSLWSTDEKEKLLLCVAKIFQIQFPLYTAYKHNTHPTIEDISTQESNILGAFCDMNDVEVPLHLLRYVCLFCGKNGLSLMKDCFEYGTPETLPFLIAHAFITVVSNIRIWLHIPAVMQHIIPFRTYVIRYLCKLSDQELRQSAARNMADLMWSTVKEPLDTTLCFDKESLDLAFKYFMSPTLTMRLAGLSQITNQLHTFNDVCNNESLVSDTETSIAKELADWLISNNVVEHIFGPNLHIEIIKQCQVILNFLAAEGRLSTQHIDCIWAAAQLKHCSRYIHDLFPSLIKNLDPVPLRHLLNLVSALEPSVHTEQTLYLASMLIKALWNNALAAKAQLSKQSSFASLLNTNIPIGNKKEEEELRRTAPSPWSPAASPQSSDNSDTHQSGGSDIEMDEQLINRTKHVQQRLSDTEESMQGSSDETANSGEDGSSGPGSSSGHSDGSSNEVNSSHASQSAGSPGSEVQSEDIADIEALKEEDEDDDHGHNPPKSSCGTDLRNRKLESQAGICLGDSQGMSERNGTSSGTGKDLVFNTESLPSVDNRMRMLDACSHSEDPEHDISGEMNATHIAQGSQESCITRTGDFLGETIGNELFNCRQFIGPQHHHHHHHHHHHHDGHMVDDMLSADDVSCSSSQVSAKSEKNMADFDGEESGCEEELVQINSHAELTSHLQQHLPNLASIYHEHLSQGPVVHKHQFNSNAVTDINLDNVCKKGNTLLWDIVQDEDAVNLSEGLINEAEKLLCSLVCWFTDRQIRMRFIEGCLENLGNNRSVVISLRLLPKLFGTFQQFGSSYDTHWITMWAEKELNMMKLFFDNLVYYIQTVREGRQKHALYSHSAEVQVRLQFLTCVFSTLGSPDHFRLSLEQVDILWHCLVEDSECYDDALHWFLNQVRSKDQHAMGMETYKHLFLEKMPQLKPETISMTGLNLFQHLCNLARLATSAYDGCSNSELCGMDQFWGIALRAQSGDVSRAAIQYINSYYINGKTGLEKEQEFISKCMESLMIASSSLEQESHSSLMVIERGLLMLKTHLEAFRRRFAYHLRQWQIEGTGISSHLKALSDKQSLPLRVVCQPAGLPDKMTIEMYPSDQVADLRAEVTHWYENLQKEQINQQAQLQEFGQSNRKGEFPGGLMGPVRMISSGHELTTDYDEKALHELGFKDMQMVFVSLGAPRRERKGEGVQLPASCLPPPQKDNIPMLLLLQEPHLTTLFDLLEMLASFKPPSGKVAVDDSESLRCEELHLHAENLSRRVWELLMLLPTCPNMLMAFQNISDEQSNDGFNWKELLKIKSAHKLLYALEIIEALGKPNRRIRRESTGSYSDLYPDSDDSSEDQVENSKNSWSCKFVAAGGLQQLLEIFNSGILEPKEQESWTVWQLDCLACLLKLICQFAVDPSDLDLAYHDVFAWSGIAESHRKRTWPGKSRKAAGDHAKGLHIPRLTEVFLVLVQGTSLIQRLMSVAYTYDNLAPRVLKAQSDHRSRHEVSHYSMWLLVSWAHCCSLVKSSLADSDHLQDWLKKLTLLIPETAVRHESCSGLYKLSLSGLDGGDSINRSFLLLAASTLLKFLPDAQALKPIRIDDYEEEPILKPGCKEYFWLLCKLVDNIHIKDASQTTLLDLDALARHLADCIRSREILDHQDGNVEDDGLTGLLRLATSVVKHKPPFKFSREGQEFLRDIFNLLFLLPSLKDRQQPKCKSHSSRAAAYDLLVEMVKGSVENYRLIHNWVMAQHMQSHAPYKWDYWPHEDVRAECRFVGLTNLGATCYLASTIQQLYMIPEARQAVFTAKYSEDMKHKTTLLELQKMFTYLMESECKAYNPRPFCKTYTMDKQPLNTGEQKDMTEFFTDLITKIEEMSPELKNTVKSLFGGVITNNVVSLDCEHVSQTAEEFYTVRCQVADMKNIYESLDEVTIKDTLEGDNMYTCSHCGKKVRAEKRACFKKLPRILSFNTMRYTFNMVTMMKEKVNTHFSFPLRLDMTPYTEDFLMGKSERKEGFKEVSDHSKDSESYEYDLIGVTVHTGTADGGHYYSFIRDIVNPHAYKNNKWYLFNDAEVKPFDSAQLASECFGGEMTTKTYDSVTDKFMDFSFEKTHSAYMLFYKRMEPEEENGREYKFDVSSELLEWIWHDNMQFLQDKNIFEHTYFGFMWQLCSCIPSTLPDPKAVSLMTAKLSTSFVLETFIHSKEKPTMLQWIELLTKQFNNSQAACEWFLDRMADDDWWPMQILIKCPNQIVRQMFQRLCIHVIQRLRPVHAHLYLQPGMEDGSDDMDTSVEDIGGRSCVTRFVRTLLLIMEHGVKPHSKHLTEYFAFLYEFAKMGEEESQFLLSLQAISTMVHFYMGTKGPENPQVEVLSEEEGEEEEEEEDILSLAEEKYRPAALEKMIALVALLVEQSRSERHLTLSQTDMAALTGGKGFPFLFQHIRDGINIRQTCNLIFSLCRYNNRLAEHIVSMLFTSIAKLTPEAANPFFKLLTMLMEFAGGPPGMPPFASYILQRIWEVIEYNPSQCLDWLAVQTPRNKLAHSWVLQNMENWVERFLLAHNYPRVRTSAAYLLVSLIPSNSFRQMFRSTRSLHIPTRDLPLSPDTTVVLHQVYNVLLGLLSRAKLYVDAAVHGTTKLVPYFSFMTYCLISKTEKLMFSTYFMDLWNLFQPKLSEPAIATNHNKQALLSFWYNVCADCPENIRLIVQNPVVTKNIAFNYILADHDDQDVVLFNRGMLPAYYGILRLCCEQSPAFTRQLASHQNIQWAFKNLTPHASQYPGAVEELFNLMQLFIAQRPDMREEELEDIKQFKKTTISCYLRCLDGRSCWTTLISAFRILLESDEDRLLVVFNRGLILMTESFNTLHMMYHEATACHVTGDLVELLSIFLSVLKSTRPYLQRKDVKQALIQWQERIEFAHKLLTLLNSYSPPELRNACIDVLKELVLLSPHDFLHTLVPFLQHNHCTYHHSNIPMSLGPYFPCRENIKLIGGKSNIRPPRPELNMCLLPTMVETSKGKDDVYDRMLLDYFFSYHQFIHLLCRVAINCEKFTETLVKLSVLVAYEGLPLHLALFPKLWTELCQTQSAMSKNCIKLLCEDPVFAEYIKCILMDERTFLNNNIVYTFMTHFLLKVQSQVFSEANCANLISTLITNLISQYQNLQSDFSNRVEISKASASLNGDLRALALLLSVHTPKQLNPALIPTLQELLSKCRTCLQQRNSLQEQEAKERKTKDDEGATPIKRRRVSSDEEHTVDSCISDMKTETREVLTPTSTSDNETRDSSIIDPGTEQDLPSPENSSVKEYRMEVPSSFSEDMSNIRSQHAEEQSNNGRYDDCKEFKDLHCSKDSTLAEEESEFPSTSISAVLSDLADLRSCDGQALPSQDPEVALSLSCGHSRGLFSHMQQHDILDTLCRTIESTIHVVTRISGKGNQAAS

O=C(CCl)N1CCCCC12CCOCC2
inactive: USP34 -0.284 | USP36 -0.239 | USP38 -0.4 | USP39 -0.243 | USP4 -0.266
